High-throughput results as filed in PubChem BioAssay.
Pf apPOL inh = Pf-apPOL DNA polymerase inhibition | AID 1794808 | Recombinant Pf-apPOL, molecular beacon fluorescence, 1.5 h | 210,000 tested, 0.25% active | inhibition, % at 10 µM
mHTT-CaM PPI inh = mHTT-calmodulin interaction abrogation; AlphaScreen His-mHTT/GST-CaM binding, luminescence; AID 1671202; 190,000 tested, 3.6% active; inhibition, % at 15 µM; P42858
A number is an active result; - = inactive; . = no result given; + = active, no number. The sample as a whole holds a higher share of hits than the screen did. Rule as the data show it: active = inhibition above about 50%; inactive = the rest.

SMILES | Pf apPOL inh | mHTT-CaM PPI inh
O=C(Nc1nnc(C2CC(=O)N(c3ccccc3)C2)o1)c1cccc(Cl)c1 (stereo unspecified) | - | 61.3
O=S(=O)(Nc1ccc(Nc2ccccc2)cc1)c1ccccc1 | - | 88
CCOC(CNC(=O)c1ccc2c(c1)ncn2-c1ccc(OC)cc1)OCC | - | -
CCOc1ccc(/C=C2\SC(=N)N(c3ccc4c(c3)OCO4)C2=O)cc1OC | - | -
COc1ccc(S(=O)(=O)N2CCC(C(=O)Nc3cccc(C(C)=O)c3)CC2)cc1 | 99 | -
Cc1ccc(CSCC(=O)Nc2cccc([N+](=O)[O-])c2)cc1 | - | -
COc1ccc(C=C2Oc3cc(C)c(CN4CCOCC4)c(O)c3C2=O)cc1 | - | -
COc1cc(OC)c(OC)cc1/C=C1\Cc2ccccc2C1=O | - | -
COc1ccc(I)cc1S(=O)(=O)n1nnc2ccccc21 | - | 89.0
CC1CCCCN1CC(=O)N1N=C(c2ccc(F)cc2)CC1c1cccn1C (stereo unspecified) | - | 60
COc1ccc(CCN2CC(C(=O)NCc3ccc(F)c(Cl)c3)CC2=O)cc1OC (stereo unspecified) | - | -
CCN1c2ccccc2C(=O)NC12CCN(C(=O)NCCc1ccccc1)CC2 | - | -
COc1cc(NC(=O)c2ccccc2)c(OC)cc1NC(=O)COc1ccccc1 | - | 59
O=C1CSC(c2ccccc2Br)N1c1cccc(C(F)(F)F)c1 (stereo unspecified) | - | -
O=C(NCc1cccnc1-c1ccccc1)c1ccc2c(c1)OCO2 | - | -
O=C(c1ccc(Br)o1)N1CCC(c2ccncc2)CC1 | - | -
O=C(NCc1ccccn1)c1ncn[nH]1 | - | -
COc1ccc(C)cc1NC(=O)C1CCN(c2c(C#N)cnc3ccccc23)CC1 | - | -
COc1ccc(CNc2ccccc2F)cc1OCc1ccccc1 | - | -
CC1(C)CC(=O)C2=C(C1)Nc1ccccc1NC2c1ccc(-c2ccc([N+](=O)[O-])cc2)o1 (stereo unspecified) | - | 73.0
Cn1c(=O)[nH]c(=O)c2c1nc(N1CCOCC1)n2CC(O)COc1ccc(Cl)cc1Cl (stereo unspecified) | - | -
O=C1C(=Cc2ccc3c(c2)OCO3)Oc2c1ccc1c2CN(Cc2cccnc2)CO1 | - | -
COc1cccc(C2CC(C(F)(F)F)n3ncc(C(=O)NCc4ccc(F)cc4)c3N2)c1 (stereo unspecified) | - | 64
NC(=S)N/N=C/c1cc(Br)cc(Br)c1O | . | +
O=C(NCCc1ccc(Cl)cc1)C1CCC(Cn2c(=O)[nH]c3ccsc3c2=O)CC1 (stereo unspecified) | - | -
SMILES | Pf apPOL inh | mHTT-CaM PPI inh
CCC1CCCCN1C/C=C/c1ccccc1[N+](=O)[O-] (stereo unspecified) | - | -
CC(C)C[C@@H](COCc1ccc(Cl)cc1)N1CCN(C(=O)c2ccc(C(F)(F)F)cc2)CCC1=O | - | 99.4
COc1ccc(C2C3=C(CCCC3=O)Nc3nc(SCc4ccccc4F)[nH]c(=O)c32)cc1 (stereo unspecified) | - | -
N=c1n(Cc2ccccc2)c2ccccc2n1CC(O)COc1ccc(Cl)cc1 (stereo unspecified) | - | 60
O=C1CSC(c2cccc(C(F)(F)F)c2)N1c1ccccc1 (stereo unspecified) | - | -
COc1ccc(CNC2CCCC(C)C2)cc1 (stereo unspecified) | - | -
CC(NC(=O)CSc1nnc(-c2ccc(Cl)cc2Cl)n1N)c1ccccc1 (stereo unspecified) | - | -
COc1ccc(C2=N/C(=C\c3cc(Br)cs3)C(=O)O2)cc1Br | - | -
Cc1[nH]nc2c1C(c1cccs1)C(C#N)=C(N)O2 (stereo unspecified) | - | -
CCn1cc2c3c(cccc31)CN(C(=O)NC(C)C)CC2 | - | -
CCN1c2cc(C)ccc2-n2cccc2C12CCN(C(=O)Nc1ccccc1)CC2 | - | 51.9
COc1ccc(C(=O)Nc2c3c(nn2-c2cccc(Cl)c2)CSC3)cc1OC | - | 57
Cn1cc2c3c(cccc31)CN(C(=O)C1CCCCC1)CC2 | - | 62
Cc1cccc(CNC(=O)c2nn(C)c3c2CN(C(=O)c2ccccc2C)CC3)c1 | - | -
O=C(c1ccc([N+](=O)[O-])cc1Cl)N1CCc2ccccc2C1 | - | -
O=C(CCc1ccccc1)NC1CC(O)C(CO)C1 (stereo unspecified) | - | -
Cn1cc(CCCC(=O)NCc2ccco2)c2ccccc21 | - | -
C=CCOc1ccc(-c2nc3sc(C)c(C)c3c(=O)[nH]2)cc1OC | - | -
Cc1cccc(C2CC(c3ccc(Cl)cc3)Nc3nc(N)nn32)c1 (stereo unspecified) | - | 56
O=C(C1CC1)N1CCCN(Cc2nc(-c3cccc(F)c3)no2)CC1 | - | -
O=c1c2ccccc2nc2c3ccccc3c(NCc3cccnc3)nn12 | - | 80
COc1cc(C(=O)Nc2nc(-c3ccc(Cl)cc3)cs2)cc(OC)c1OC | - | -
CC(C)C(=O)N1CCc2c(nc3cc(-c4ccccc4Cl)[nH]n3c2=O)C1 | - | -
Cc1ccc2c(C(=O)NCc3ccc(F)cc3F)cc(NC(=O)C(C)C)cc2n1 | - | -
COc1cc(SC)ccc1C(=O)NCCc1ccc(F)cc1 | - | -
SMILES | Pf apPOL inh | mHTT-CaM PPI inh
COc1ccc(C2=CC(c3cccc(OC)c3OC)n3ncnc3N2)cc1 (stereo unspecified) | - | -
C=CCNC(=O)C(=O)NCCC1CCCCN1S(=O)(=O)c1ccc(F)c(C)c1 (stereo unspecified) | - | -
Cc1ccc(C2=NN(C(=O)CN3CCC(C(N)=O)CC3)C(c3ccc(C)cc3)C2)cc1 (stereo unspecified) | - | 57
CC1Cc2nc(SCC(=O)NC3CCCCC3)n(Cc3ccccc3)c(=O)c2S1 (stereo unspecified) | - | -
O=C(Nc1ccc(I)cc1Cl)c1cccnc1 | - | -
COc1ccc(C(=O)N2CCCC3(C2)Nc2ccccc2NC3=NC(C)(C)C)c(OC)c1 (stereo unspecified) | - | -
O=C(COc1ccccc1)NCCNc1ccc(Nc2ccccn2)nn1 | - | 87
O=C(Nc1cnc(N2CCCCC2)nc1)c1ccc(Br)o1 | - | -
Cc1cc(NC(=O)c2ccccc2)cc(C)c1O | - | -
COc1cc(C2=NOC(C(=O)NCCc3ccccc3)C2)cc(OC)c1OC (stereo unspecified) | - | -
Cc1cccc(CN2C(=O)CCc3c(C)nc(-c4ccncc4)nc32)c1 | - | -
CCCNc1cc(N2CCC(CCC(=O)N3CCN(C(C)=O)CC3)CC2)ncn1 | - | -
COc1ccc(Cl)cc1NC(=O)C(Cc1ccccc1)N1C(=O)C2C3CCC(C3)C2C1=O (stereo unspecified) | - | -
CCC(=O)Nc1nc2ccccc2n1C | - | -
COc1ccccc1CNc1ccc2cn[nH]c2c1 | - | -
O=C(c1ccc(F)cc1)N1CCN(c2nc(-c3cccnc3)nc3ccccc23)CC1 | - | -
Cc1[nH]c(C(=O)N2CCC(CC(=O)NCCc3c[nH]c4ccccc34)CC2)c(C)c1C | - | 90
Nc1ccccc1C(=O)NNC(=O)c1ccc(Cl)cc1 | - | .
COc1cccc(CNC(=O)C2CCN(c3nnc(-c4ccc(C)cc4)o3)CC2)c1OC | - | -
Cc1nc(CSc2nc(=O)n(CC3CCCO3)c3c2CCCC3)cs1 (stereo unspecified) | - | -
O=C1NC2=C(C(=O)c3ccccc32)C(c2ccccc2)N1 (stereo unspecified) | - | -
CNc1ncnc2c1C(c1cccc([N+](=O)[O-])c1)c1c(NC)ncnc1O2 | 75.4 | -
NNC(=O)c1nc[nH]c1C(=O)Nc1ccccc1 | - | 81
CC(=O)NC(c1ccco1)c1cc(Cl)c2cccnc2c1O (stereo unspecified) | - | 100
COc1cccc(CN2COc3ccc4c(c3C2)OC(=Cc2cc(OC)c(OC)c(OC)c2)C4=O)c1 | - | -
